We go through 61 compounds from PubChem BioAssay AID1851 (National Center for Advancing Translational Sciences (NCATS), 2009).

Values joined by “and” are separate entries in the source; they are usually repeats but may differ in a detail not shown here. Equal values may be shown once. Hit rate of the full screen: of about 16,000 compounds, about 2,600 (16%) were called active. Inconclusive results (about 20%) are left out. Only a sample is shown. Values without a mark were called inactive. Calls follow the shape of the dose curve; as a rule, active = well fitted curve in the direction sought with a large enough effect; inconclusive = small, poorly fitted or top-dose-only effect, or effect the other way; inactive = no such curve, though single readings can be large or run the other way.
% is scaled to controls: 0 for no effect and ±100 for the full control effect.

Cytochrome P450 2D6 (Homo sapiens), sequence (P10635 whole entry, looked up): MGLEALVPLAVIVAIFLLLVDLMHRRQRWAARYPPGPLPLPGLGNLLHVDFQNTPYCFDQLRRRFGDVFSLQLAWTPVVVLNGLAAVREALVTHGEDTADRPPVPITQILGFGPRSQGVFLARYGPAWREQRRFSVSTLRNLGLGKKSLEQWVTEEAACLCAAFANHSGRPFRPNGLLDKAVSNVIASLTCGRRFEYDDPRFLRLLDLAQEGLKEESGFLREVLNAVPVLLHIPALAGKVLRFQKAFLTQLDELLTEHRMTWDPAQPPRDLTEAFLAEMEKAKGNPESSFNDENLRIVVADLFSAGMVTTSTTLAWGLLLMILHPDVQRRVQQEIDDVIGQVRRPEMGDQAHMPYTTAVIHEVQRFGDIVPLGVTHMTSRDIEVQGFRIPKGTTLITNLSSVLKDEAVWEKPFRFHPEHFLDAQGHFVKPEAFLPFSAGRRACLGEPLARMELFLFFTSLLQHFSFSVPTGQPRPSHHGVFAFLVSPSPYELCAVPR

This experiment has as its target Cytochrome P450 2D6 (Homo sapiens) (UniProt P10635). As to the kind of experiment: Cytochrome panel assay with activity outcomes. The conditions noted are these: recombinant CYP, pro-luciferin dealkylation, luminescence, p450-cyp2d6; series mostly up to 57.1 µM.
In the case of `CCc1ccc(N(C(=O)c2csnn2)C(C(=O)NC(C)(C)C)c2ccncc2)cc1` (stereo unspecified), the AC50 entry is “inactive”.
On the same count and under the same terms, to `CC(=O)N1CC2(CC2)CC1c1ccccc1` (stereo unspecified) belongs “inactive”; to `COC(=O)[C@@]1(Cc2ccccc2)[C@H]2c3cc(C(=O)N4CCCC4)n(Cc4ccc(S(C)(=O)=O)cc4)c3C[C@H]2CN1C(=O)c1ccccc1`, “inactive”.
Turning to `CC(C)[C@@H](OCc1ccccc1)[C@H](C)/C=N\O[C@@H](C)c1cn([C@H](CO)Cc2ccccc2)nn1`, the activity, negative = inhibition was -24.2% [at 11.4 µM] and -19.2% [at 11.4 µM].
Consider `CNC(=O)[C@@H]1O[C@@H](n2cnc3c(NCc4ccc(N)cc4)ncnc32)[C@@H](O)[C@H]1O`, for which the AC50 result is “inactive”.
Consider `O=C1CC[C@H](N2C(=O)c3ccccc3C2=O)C(=O)N1`, for which the AC50 entry is “inactive”.
Still for that read-out and setting: for `O=C(CSc1nncn1-c1ccccc1)Nc1ccc(N2CCOCC2)cc1` the value was “inactive”; for `FC(F)(F)c1ccccc1-c1ccc2ncnc(NCc3cccs3)c2c1`, 10 µM (active).
As for `CCOc1cc(NC(=O)c2ccccc2[N+](=O)[O-])c(OCC)cc1NC(=O)CC(C)C`, the AC50 entry was “inactive”.
The same measure, in the same setting: to `C[C@@](N)(C(=O)O)c1ccc(S(=O)(=O)O)cc1` belongs “inactive”; to `Cc1ccc(N(CC(N)=O)C2SC(=O)N(Cc3cccc(C(=O)O)c3)C2=O)cc1` (stereo unspecified), “inactive”.
Still for that read-out and setting: for `COc1ccc(S(=O)(=O)N2CCCCCC2)cc1N(C)S(=O)(=O)c1ccc(Cl)cc1` the value was “inactive”; for `CCn1cc(C(=O)O)c(=O)c2cc(F)c(N3CCN[C@@H](C)C3)c(F)c21`, “inactive”.
Same read-out and setting: for `COc1ccc(-c2nc3cnc(OC)nc3n(Cc3cccc(OC)c3)c2=O)cc1` the value was “inactive”.
As for `Cc1ccc(-n2nc(C)c3c2OC(N)=C(C#N)C3c2ccco2)cc1` (stereo unspecified), the AC50 result is “inactive”.
On the same count and under the same terms, for `CCCCCCN1Cc2ccccc2C1` the value was 3.55 µM (active); for `COCCN=C1Sc2nc3c(C)cccc3cc2CN1Cc1ccco1`, 14.1 µM (active).
On the same count and under the same terms, to `O=C1Nc2cc(Cl)c(Cl)cc2N(O)N1c1ccc(Cl)c(Cl)c1` belongs “inactive”; to `COCCn1c(=O)c(CCc2ccccc2)nc2cnc(OC)nc21`, “inactive”.
As for `C=CC[C@@H]1C=C[C@H](O/N=C(\C)CCN2CCCCc3nc(C)c(C)cc32)[C@H](CO)O1`, the AC50 is 3.98 µM (active).
As to `CC(C)C(NC(=O)C1CCCCC1)C(=O)NCc1ccccn1` (stereo unspecified), the AC50 entry is “inactive”.
With `O=C(NNC(=O)c1cccnc1)Nc1cccc2ccccc12`, the AC50 entry is “inactive”.
For the compound `Cc1cnc(CNc2ccnc(-c3ccccc3C(F)(F)F)n2)cn1`, the AC50 result was “inactive”.
Same read-out and setting: to `CCCc1c(OCCCOc2ccc(OCC(=O)O)cc2)ccc(CC=O)c1O` belongs “inactive”.
In the case of `C/C(CCC(=O)OC[C@@H]1O[C@H](C#Cc2ccccc2)C=C[C@@H]1Oc1ccc(C)cc1)=N/OC[C@@H](O)COCc1ccco1`, the activity, negative = inhibition was 5.64% [at 11.4 µM].
Take `C=C1C(=O)O[C@@H]2[C@H]3O[C@]3(C)CCC=C(C)CC[C@@H]12`: the AC50 entry is “inactive”.
Still for that read-out and setting: for `CNC(=O)c1cc2c(cn1)[nH]c1ccccc12` the value was “inactive”.
For the compound `COc1cnc(NS(=O)(=O)c2ccc(N)cc2)nc1`, the activity, negative = inhibition was 5.47% [at 25.6 µM].
On to `CCc1ccc(NC(=O)Cn2nc(C(F)(F)F)c3c2CCC3)cc1`, for which the AC50 entry is “inactive”.
The same measure, in the same setting: for `CN(C)Cc1ccccc1-c1nc(N(C)C)c2ccccc2n1` the value was 2.51 µM (active); for `c1ccc(CN2CCC3(CCCc4ccccc43)CC2)cc1`, 0.251 µM (active).
Still for that read-out and setting: for `O=C(/C=C/c1ccc2c(c1)OCO2)NCCSCc1cccc(Cl)c1` the value was 0.355 µM (active).
The same measure, in the same setting: for `Cc1nn(Cc2ccccc2Cl)c(C)c1NC(=O)CCCn1nc(C)c([N+](=O)[O-])c1C` the value was “inactive”; for `O=C(CN1CCN(C2CCCCC2)CC1)NCCC1=CCCCC1`, 15.8 µM (active).
As to `CC[C@H]1C2=C3C(CC[C@H]4C(OCc5ccc(F)cc5C(F)(F)F)OC[C@](C)([C@@H]34)N(C(=O)OC(C)(C)C)C2)C(COC(C)=O)C1COC(C)=O` (stereo partly specified), the AC50 entry was “inactive”.
Still for that read-out and setting: for `O=C(CSCc1cccc(Cl)c1)N/N=C/c1ccc(OCC(=O)N2CCCCC2)cc1` the value was 17.8 µM (active).
Same read-out and setting: for `O=C(Oc1ccccc1)N1CCC[C@@]2(CCN(c3ccccn3)C2)C1` the value was 7.94 µM (active); for `COC(=O)c1cc(C#N)c(NCc2ccc(Cl)cc2Cl)nc1C`, “inactive”.
Still for that read-out and setting: for `COC(=O)N1CCC2(CCCN(c3ccc(-c4ccccc4)cc3)C2)CC1` the value was “inactive”; for `CO[C@H]1OC[C@@]2(C)[C@@H]3C4=C(CN2C(=O)OC(C)(C)C)[C@H](C)[C@H](CO)[C@H](CO)[C@H]4CC[C@H]13`, “inactive”.
Turning to `CCC(Sc1nc(C)cc(=O)[nH]1)C(=O)Nc1nc2c(s1)CCCC2` (stereo unspecified), the AC50 entry is “inactive”.
As to `N[C@H](CCCP(=O)(O)O)C(=O)O`, the AC50 entry is “inactive”.
On the same count and under the same terms, to `Cc1ccc(Cn2ccc(NC(=O)c3cc4nc(-c5ccco5)cc(C(F)(F)F)n4n3)n2)cc1` belongs “inactive”.
Consider `OC[C@@H]1O[C@@H](n2cnc3c(SCc4ccccc4)ncnc32)[C@@H](O)[C@H]1O`, for which the activity, negative = inhibition was -0.968% [at 11.4 µM].
Take `CC(C)C[C@H]1C(=O)N2CCC[C@@H]2[C@]2(O)O[C@](NC(=O)[C@H]3C=C4c5cccc6[nH]c(Br)c(c56)C[C@H]4N(C)C3)(C(C)C)C(=O)N12`: the AC50 result is “inactive”.
On the same count and under the same terms, to `NC/C=C\C(=O)O` belongs “inactive”.
Consider `N/C(CC(=O)Nc1cc(C(F)(F)F)ccc1Cl)=N\O`, for which the activity, negative = inhibition is 2.47% [at 11.4 µM].
Take `COc1ccc2c(=O)cc(-c3ccncc3)oc2c1OC`: the activity, negative = inhibition was 12.2% [at 11.4 µM].
Regarding `Cc1ccc(NC(=O)Nc2ncccc2C)cc1`, the AC50 result is “inactive”.
Same read-out and setting: to `COc1ccc2c(C=Nc3c(C)n(C)n(-c4ccccc4)c3=O)c(O)n(Cc3ccco3)c(=O)c2c1` belongs “inactive”; to `CN1CCN(c2ncnc3ccc(-c4ccccc4C#N)cc23)CC1`, “inactive”.
The same measure, in the same setting: to `Cc1ccc(CNC(=O)Cc2csc(Nc3nc(=S)[nH]c4ccccc34)n2)cc1` belongs “inactive”; to `NC(=O)[C@H]1CC2(CC(c3cccc(NC(=O)c4ccccc4)c3)=NO2)CN1C(=O)[C@H]1CCC(=O)N1` (stereo partly specified), “inactive”.
For the compound `CC(C)c1ccc(/C=C2\C=C(c3ccc4ccccc4c3)OC2=O)cc1`, the activity, negative = inhibition was 2.54% [at 11.4 µM].
Turning to `O=[N+]([O-])c1cccc2cn[nH]c12`, the AC50 result is “inactive”.
On to `Cn1cccc1C(=O)N1CCC2(CC1)CCN(c1cccc(-c3ccccc3)c1)CC2`, for which the AC50 result is “inactive”.
Same read-out and setting: for `NC(=O)c1nn(-c2ccccc2)c(=O)cc1O` the value was “inactive”; for `CC(C)c1ccc2c(c1)C(c1ccc(N3CCOCC3)cc1)=NNC(c1cccs1)=N2`, 7.08 µM (active).
The same measure, in the same setting: for `Cn1ncc(C#N)c1NC(=O)C1CC(c2ccc(Cl)cc2)=NO1` (stereo unspecified) the value was 3.98 µM (active).
On the same count and under the same terms, for `COc1ccc(OC)c(Nc2nc(-c3cccc([N+](=O)[O-])c3)nc3ccccc23)c1` the value was “inactive”.
In the case of `COC(=O)CC1C(=O)NCCN1C(=O)Nc1ccc(Cl)cc1` (stereo unspecified), the AC50 result is “inactive”.
